About 2,000 (36%) of roughly 5,500 compounds were called active. Roughly 18% stayed inconclusive and do not appear here. Cut-off read from the data, not from the text of the source: active = normalized growth mostly below about 0.91 (no sharp cut-off); inconclusive = no clear call, values can overlap the other calls; inactive = mostly above about 0.92. Some of the results follow.
Experiment: chemical genetic growth profiling, strain panel (AID 1159580);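 note: tested at 20 µM; growth read once vehicle control cultures reached saturation at 30 °C; 1 = growth at the plate median or of vehicle wells; lower values mean less growth of the strain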
Conditions: growth OD
[1] = S. cerevisiae deletion strains, locus YDL101C, strain DUN1, active compounds read low
[2] = S. cerevisiae deletion strains, locus YHR030C, strain SLT2, active compounds read low

Measured: normalized growth

COc1cccc(NC(=S)NC2CC(C)CC(C)(C)C2)c1 (configuration not stated)
inactive: S. cerevisiae deletion strains, locus YAR019C, strain CDC15, active compounds read low 0.986 | S. cerevisiae deletion strains, locus YBL105C, strain PKC1, active compounds read low 0.986 | S. cerevisiae deletion strains, locus YBR135W, strain CKS1, active compounds read low 0.973 | S. cerevisiae deletion strains, locus YBR136W, strain MEC1, active compounds read low 0.985 | S. cerevisiae deletion strains, locus YBR160W, strain CDC28, active compounds read low 0.978 | S. cerevisiae deletion strains, locus YDL017W, strain CDC7, active compounds read low 0.984 | S. cerevisiae deletion strains, locus YDL028C, strain MPS1, active compounds read low 0.99 | [1] 0.975 | S. cerevisiae deletion strains, locus YDL108W, strain KIN28, active compounds read low 0.989 | S. cerevisiae deletion strains, locus YDL132W, strain cdc53, active compounds read low 0.984 | S. cerevisiae deletion strains, locus YDL214C, strain PRR2, active compounds read low 0.986 | S. cerevisiae deletion strains, locus YDR052C, strain DBF4, active compounds read low 0.99 | S. cerevisiae deletion strains, locus YDR054C, strain cdc34, active compounds read low 0.967 | S. cerevisiae deletion strains, locus YDR226W, strain ADK1, active compounds read low 0.972 | S. cerevisiae deletion strains, locus YDR477W, strain SNF1, active compounds read low 0.98 | S. cerevisiae deletion strains, locus YER123W, strain YCK3, active compounds read low 0.962 | S. cerevisiae deletion strains, locus YER133W, strain GLC7, active compounds read low 0.962 | S. cerevisiae deletion strains, locus YFL009W, strain cdc4, active compounds read low 0.98 | S. cerevisiae deletion strains, locus YFL029C, strain CAK1, active compounds read low 0.99 | S. cerevisiae deletion strains, locus YFR003C, strain YPI1, active compounds read low 0.984 | S. cerevisiae deletion strains, locus YFR019W, strain FAB1, active compounds read low 1.02 | S. cerevisiae deletion strains, locus YFR028C, strain CDC14, active compounds read low 0.966 | S. cerevisiae deletion strains, locus YGR040W, strain KSS1, active compounds read low 0.979 | S. cerevisiae deletion strains, locus YGR052W, strain FMP48, active compounds read low 1.02 | S. cerevisiae deletion strains, locus YGR092W, strain DBF2, active compounds read low 0.895 | [2] 0.927 | S. cerevisiae deletion strains, locus YHR079C, strain IRE1, active compounds read low 0.922 | S. cerevisiae deletion strains, locus YHR082C, strain KSP1, active compounds read low 1.08 | S. cerevisiae deletion strains, locus YHR205W, strain SCH9, active compounds read low 0.995 | S. cerevisiae deletion strains, locus YIL147C, strain SLN1, active compounds read low 0.981 | S. cerevisiae deletion strains, locus YJL095W, strain BCK1, active compounds read low 0.929 | S. cerevisiae deletion strains, locus YJL128C, strain PBS2, active compounds read low 0.954 | S. cerevisiae deletion strains, locus YJL157C, strain FAR1, active compounds read low 0.976 | S. cerevisiae deletion strains, locus YJR016C, strain ILV3, active compounds read low 0.986 | S. cerevisiae deletion strains, locus YJR066W, strain TOR1 (second series), active compounds read low 0.979 | S. cerevisiae deletion strains, locus YJR066W, strain TOR1, active compounds read low 1.07 | S. cerevisiae deletion strains, locus YKL048C, strain ELM1, active compounds read low 0.989 | S. cerevisiae deletion strains, locus YKL067W, strain YNK1, active compounds read low 0.983 | S. cerevisiae deletion strains, locus YKL101W, strain HSL1, active compounds read low 0.996 | S. cerevisiae deletion strains, locus YKL193C, strain SDS22, active compounds read low 0.981 | S. cerevisiae deletion strains, locus YKL203C, strain TOR2, active compounds read low 1.03 | S. cerevisiae deletion strains, locus YLR113W, strain HOG1, active compounds read low 0.957 | S. cerevisiae deletion strains, locus YLR133W, strain CKI1, active compounds read low 0.979 | S. cerevisiae deletion strains, locus YLR403W, strain SFP1, active compounds read low 0.938 | S. cerevisiae deletion strains, locus YML070W, strain DAK1, active compounds read low 0.978 | S. cerevisiae deletion strains, locus YMR001C, strain CDC5, active compounds read low 0.984 | S. cerevisiae deletion strains, locus YMR205C, strain PFK2 (second series), active compounds read low 1 | S. cerevisiae deletion strains, locus YMR277W, strain FCP1, active compounds read low 0.988 | S. cerevisiae deletion strains, locus YNL006W, strain LST8, active compounds read low 0.984 | S. cerevisiae deletion strains, locus YNL020C, strain ARK1, active compounds read low 0.974 | S. cerevisiae deletion strains, locus YNL161W, strain CBK1, active compounds read low 0.971 | S. cerevisiae deletion strains, locus YNL183C, strain NPR1, active compounds read low 1.07 | S. cerevisiae deletion strains, locus YNL207W, strain RIO2, active compounds read low 0.967 | S. cerevisiae deletion strains, locus YNL222W, strain SSU72, active compounds read low 1 | S. cerevisiae deletion strains, locus YNL307C, strain MCK1 (second series), active compounds read low 0.977 | S. cerevisiae deletion strains, locus YOL078W, strain AVO1, active compounds read low 0.985 | S. cerevisiae deletion strains, locus YOL136C, strain PFK27, active compounds read low 0.964 | S. cerevisiae deletion strains, locus YOR061W, strain CKA2, active compounds read low 0.986 | S. cerevisiae deletion strains, locus YOR119C, strain RIO1, active compounds read low 1.04 | S. cerevisiae deletion strains, locus YOR231W, strain MKK1, active compounds read low 1.05 | S. cerevisiae deletion strains, locus YOR329C, strain SCD5, active compounds read low 0.984 | S. cerevisiae deletion strains, locus YPL031C, strain PHO85, active compounds read low 0.973 | S. cerevisiae deletion strains, locus YPL153C, strain RAD53, active compounds read low 0.964 | S. cerevisiae deletion strains, locus YPL204W, strain HRR25, active compounds read low 0.949 | S. cerevisiae deletion strains, locus YPL209C, strain IPL1, active compounds read low 0.99 | S. cerevisiae deletion strains, locus YPL256C, strain CLN2, active compounds read low 0.984 | S. cerevisiae deletion strains, locus YPR025C, strain CCL1, active compounds read low 0.988 | S. cerevisiae deletion strains, locus YPR106W, strain ISR1, active compounds read low 0.994 | S. cerevisiae deletion strains, locus YPR111W, strain DBF20, active compounds read low 0.991 | S. cerevisiae deletion strains, strain NNK1, active compounds read low 0.982 | S. cerevisiae deletion strains, strain TSCII, active compounds read low 0.976

Cc1cccc(NC(=S)NC2CC3C=CC2C3)c1 (configuration not stated)
active: S. cerevisiae deletion strains, locus YDL134C, strain PPH21, active compounds read low 0.904 | S. cerevisiae deletion strains, locus YEL061C, strain CIN8, active compounds read low 0.905 | S. cerevisiae deletion strains, locus YLR039C, strain RIC1, active compounds read low 0.685 | S. cerevisiae deletion strains, locus YLR085C, strain ARP6, active compounds read low 0.435 | S. cerevisiae deletion strains, locus YOL006C, strain TOP1, active compounds read low 0.182
inactive: S. cerevisiae deletion strains, locus YAL013W, strain DEP1, active compounds read low 0.939 | S. cerevisiae deletion strains, locus YBR229C, strain ROT2, active compounds read low 0.998 | S. cerevisiae deletion strains, locus YCL061C, strain MRC1, active compounds read low 0.979 | [1] 0.985 | S. cerevisiae deletion strains, locus YDR150W, strain NUM1, active compounds read low 1.01 | S. cerevisiae deletion strains, locus YGR078C, strain PAC10, active compounds read low 0.978 | S. cerevisiae deletion strains, locus YGR229C, strain SMI1, active compounds read low 0.987 | [2] 0.91 | S. cerevisiae deletion strains, locus YHR087W, strain rtc3, active compounds read low 1.02 | S. cerevisiae deletion strains, locus YJR043C, strain POL32, active compounds read low 0.926 | S. cerevisiae deletion strains, locus YJR075W, strain HOC1, active compounds read low 0.994 | S. cerevisiae deletion strains, locus YLR058C, strain SHM2 (second series), active compounds read low 0.993 | S. cerevisiae deletion strains, locus YLR262C, strain YPT6, active compounds read low 0.825 | S. cerevisiae deletion strains, locus YML094W, strain GIM5, active compounds read low 0.882 | S. cerevisiae deletion strains, locus YMR219W, strain ESC1, active compounds read low 0.984 | S. cerevisiae deletion strains, locus YMR263W, strain SAP30, active compounds read low 0.949 | S. cerevisiae deletion strains, locus YMR307W, strain GAS1, active compounds read low 0.688 | S. cerevisiae deletion strains, locus YNL128W, strain TEP1, active compounds read low 0.977 | S. cerevisiae deletion strains, locus YNL153C, strain GIM3, active compounds read low 0.98 | S. cerevisiae deletion strains, locus YNL298W, strain CLA4 (second series), active compounds read low 0.85 | S. cerevisiae deletion strains, locus YNL322C, strain KRE1, active compounds read low 0.993 | S. cerevisiae deletion strains, locus YNR030W, strain Alg12, active compounds read low 0.897 | S. cerevisiae deletion strains, locus YPL055C, strain LGE1, active compounds read low 0.913 | S. cerevisiae deletion strains, locus YPL241C, strain CIN2, active compounds read low 0.91 | S. cerevisiae deletion strains, locus YPR135W, strain CTF4, active compounds read low 0.814 | S. cerevisiae strains, strain wild type, active compounds read low 0.927
